# Test results from article PMC7862700, “An all-to-all approach to the identification of sequence-specific readers for epigenetic DNA modifications on cytosine”.
# Tests used:
# Assay in all cases: DAPPL (digital affinity profiling via proximity ligation, sequencing); 10 mM Tris-HCl pH 7.5, 50 mM NaCl, 1 mM DTT, 4% glycerol, room temperature, 30 min; GST-TFs on glutathione beads, 16-mer random dsDNA library, 0.1% formaldehyde crosslink after washing; high values mean tight binding
# Conditions in all cases: protein: recombinant; tags: N-terminal GST; dsDNA, one strand shown
# ERF = target: T1, ERF (Homo sapiens, UniProt P50548 1-548)
# T1 sequence: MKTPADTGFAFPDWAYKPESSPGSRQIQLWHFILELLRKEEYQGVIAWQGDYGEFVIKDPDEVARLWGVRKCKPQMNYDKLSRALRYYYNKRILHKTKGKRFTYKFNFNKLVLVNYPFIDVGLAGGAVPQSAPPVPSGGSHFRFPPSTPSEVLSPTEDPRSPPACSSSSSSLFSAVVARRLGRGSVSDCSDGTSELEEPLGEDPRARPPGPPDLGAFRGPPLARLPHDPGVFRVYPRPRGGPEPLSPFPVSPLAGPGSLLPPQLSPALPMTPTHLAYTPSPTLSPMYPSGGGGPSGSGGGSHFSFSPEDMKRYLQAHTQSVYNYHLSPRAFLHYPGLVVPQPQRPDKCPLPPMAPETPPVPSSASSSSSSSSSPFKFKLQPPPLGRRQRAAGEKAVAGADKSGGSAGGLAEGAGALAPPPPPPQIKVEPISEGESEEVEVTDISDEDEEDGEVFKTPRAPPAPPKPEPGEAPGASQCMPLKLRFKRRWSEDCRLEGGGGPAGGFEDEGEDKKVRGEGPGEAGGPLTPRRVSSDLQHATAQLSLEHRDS
# Procedure, shortened: (§1)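 Binding signal is defined as a hexamer's read frequency for one factor over its frequency for the tag-only sample. To obtain reads, GST-fused human transcription factors were expressed in yeast, captured on glutathione beads, barcoded with DNA and pooled with that sample. Pools met 200 nmole of a 16-mer random double-stranded DNA library in Tris/NaCl/DTT/glycerol buffer for 30 min at room temperature before washing, 0.1% formaldehyde crosslinking, proximity ligation (BsaI/T4 ligase, 1 h, 37 °C), PCR and Illumina NextSeq500 sequencing.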
# ETV3L = target: T2, ETV3L (Homo sapiens, UniProt Q6ZN32 1-361)
# T2 sequence: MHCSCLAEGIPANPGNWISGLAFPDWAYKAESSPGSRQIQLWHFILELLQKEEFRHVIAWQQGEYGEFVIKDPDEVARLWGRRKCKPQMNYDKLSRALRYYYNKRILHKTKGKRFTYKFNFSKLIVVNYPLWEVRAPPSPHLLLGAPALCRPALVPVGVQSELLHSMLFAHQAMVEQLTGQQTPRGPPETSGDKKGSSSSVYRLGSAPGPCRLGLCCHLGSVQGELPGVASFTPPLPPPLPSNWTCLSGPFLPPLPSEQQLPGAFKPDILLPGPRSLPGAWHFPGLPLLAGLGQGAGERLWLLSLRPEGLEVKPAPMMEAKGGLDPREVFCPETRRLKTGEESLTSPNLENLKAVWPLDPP
# Procedure, shortened: as §1
# ETS2 = target: T3, ETS2 (Homo sapiens, UniProt P15036 1-469)
# T3 sequence: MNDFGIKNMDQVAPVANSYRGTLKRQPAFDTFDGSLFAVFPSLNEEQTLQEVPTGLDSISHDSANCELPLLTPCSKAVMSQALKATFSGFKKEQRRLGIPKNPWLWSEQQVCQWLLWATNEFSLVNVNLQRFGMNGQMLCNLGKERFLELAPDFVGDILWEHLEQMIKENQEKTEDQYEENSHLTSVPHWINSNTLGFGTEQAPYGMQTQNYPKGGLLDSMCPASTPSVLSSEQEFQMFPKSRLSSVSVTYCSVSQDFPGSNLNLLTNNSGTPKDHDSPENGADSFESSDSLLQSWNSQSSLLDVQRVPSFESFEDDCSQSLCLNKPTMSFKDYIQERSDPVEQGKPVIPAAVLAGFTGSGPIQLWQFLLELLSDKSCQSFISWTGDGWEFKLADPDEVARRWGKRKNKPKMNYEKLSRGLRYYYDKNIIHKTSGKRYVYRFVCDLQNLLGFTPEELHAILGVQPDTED
# Procedure, shortened: as §1
# SPDEF = target: T4, SPDEF (Homo sapiens, UniProt O95238 1-335)
# T4 sequence: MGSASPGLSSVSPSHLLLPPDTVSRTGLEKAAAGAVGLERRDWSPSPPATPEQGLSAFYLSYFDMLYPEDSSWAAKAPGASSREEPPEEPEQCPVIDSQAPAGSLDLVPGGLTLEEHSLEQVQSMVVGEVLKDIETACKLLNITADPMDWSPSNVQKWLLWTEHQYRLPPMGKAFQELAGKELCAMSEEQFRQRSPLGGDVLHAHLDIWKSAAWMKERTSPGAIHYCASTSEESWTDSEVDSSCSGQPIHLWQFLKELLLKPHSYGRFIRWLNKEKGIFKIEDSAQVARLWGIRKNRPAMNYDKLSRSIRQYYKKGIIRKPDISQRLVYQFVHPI
# Procedure, shortened: as §1
# ETV7 = target: T5, ETV7 (Homo sapiens, UniProt Q9Y603 1-341)
# T5 sequence: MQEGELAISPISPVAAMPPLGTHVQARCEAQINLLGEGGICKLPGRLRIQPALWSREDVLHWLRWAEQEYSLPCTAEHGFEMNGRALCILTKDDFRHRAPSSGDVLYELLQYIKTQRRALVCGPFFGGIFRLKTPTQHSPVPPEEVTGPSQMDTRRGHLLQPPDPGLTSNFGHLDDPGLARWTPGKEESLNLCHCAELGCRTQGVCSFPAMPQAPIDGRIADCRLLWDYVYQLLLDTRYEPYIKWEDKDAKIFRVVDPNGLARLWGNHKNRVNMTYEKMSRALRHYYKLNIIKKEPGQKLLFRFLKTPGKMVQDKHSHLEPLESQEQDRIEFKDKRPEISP
# Procedure, shortened: as §1
# ELF5 = target: T6, ELF5 (Homo sapiens, UniProt Q9UKW6-2 1-255)
# T6 sequence: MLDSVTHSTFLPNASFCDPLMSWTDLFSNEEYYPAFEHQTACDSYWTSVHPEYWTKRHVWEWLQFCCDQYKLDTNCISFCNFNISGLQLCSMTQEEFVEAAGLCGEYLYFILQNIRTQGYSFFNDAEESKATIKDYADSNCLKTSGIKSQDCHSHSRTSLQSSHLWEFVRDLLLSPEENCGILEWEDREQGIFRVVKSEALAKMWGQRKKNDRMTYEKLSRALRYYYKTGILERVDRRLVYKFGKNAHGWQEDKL
# Procedure, shortened: as §1
# ETV3 = target: T7, ETV3 (Homo sapiens, UniProt P41162-2 1-143)
# T7 sequence: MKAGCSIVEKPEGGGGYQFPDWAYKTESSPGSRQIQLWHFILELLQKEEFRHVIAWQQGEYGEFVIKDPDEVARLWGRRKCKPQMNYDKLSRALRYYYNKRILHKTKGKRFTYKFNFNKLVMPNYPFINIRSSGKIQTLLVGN
# Procedure, shortened: as §1
# ETV6 = ETV6 (Homo sapiens, UniProt P41212 1-452)
# Sequence of ETV6 (P41212 whole entry): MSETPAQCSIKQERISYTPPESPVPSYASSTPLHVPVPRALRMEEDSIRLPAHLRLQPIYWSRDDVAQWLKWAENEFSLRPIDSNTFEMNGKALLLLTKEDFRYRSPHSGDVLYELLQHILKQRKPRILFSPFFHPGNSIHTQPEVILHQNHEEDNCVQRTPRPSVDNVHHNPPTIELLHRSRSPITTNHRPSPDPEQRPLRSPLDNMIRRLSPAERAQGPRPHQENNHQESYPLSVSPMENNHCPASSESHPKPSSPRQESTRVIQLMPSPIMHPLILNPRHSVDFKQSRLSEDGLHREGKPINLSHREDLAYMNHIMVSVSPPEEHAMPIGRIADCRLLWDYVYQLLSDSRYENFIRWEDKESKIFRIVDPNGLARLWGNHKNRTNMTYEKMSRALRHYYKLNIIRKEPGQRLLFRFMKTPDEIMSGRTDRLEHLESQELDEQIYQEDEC
# Procedure, shortened: as §1
Sequence,binding signal (ERF),binding signal (ETV3L),binding signal (ETS2),binding signal (SPDEF),binding signal (ETV7),binding signal (ELF5),binding signal (ETV3),binding signal (ETV6)
CTGCAT,"1.38 fold enrichment (6-mer frequency, TF over GST control)","1.66 fold enrichment (6-mer frequency, TF over GST control)","1.4 fold enrichment (6-mer frequency, TF over GST control)","1.57 fold enrichment (6-mer frequency, TF over GST control)","1.41 fold enrichment (6-mer frequency, TF over GST control)","1.29 fold enrichment (6-mer frequency, TF over GST control)","1.24 fold enrichment (6-mer frequency, TF over GST control)","1.25 fold enrichment (6-mer frequency, TF over GST control)"
ATCTGC,"1.31 fold enrichment (6-mer frequency, TF over GST control)","1.4 fold enrichment (6-mer frequency, TF over GST control)","1.37 fold enrichment (6-mer frequency, TF over GST control)","1.36 fold enrichment (6-mer frequency, TF over GST control)","1.38 fold enrichment (6-mer frequency, TF over GST control)","1.31 fold enrichment (6-mer frequency, TF over GST control)","1.36 fold enrichment (6-mer frequency, TF over GST control)","1.29 fold enrichment (6-mer frequency, TF over GST control)"
ATTTTA,"1.27 fold enrichment (6-mer frequency, TF over GST control)","1.43 fold enrichment (6-mer frequency, TF over GST control)","1.33 fold enrichment (6-mer frequency, TF over GST control)","1.23 fold enrichment (6-mer frequency, TF over GST control)","1.37 fold enrichment (6-mer frequency, TF over GST control)","1.2 fold enrichment (6-mer frequency, TF over GST control)","1.26 fold enrichment (6-mer frequency, TF over GST control)","1.26 fold enrichment (6-mer frequency, TF over GST control)"
ACAATA,"1.21 fold enrichment (6-mer frequency, TF over GST control)","1.14 fold enrichment (6-mer frequency, TF over GST control)","1.15 fold enrichment (6-mer frequency, TF over GST control)","1.15 fold enrichment (6-mer frequency, TF over GST control)","1.07 fold enrichment (6-mer frequency, TF over GST control)","1.09 fold enrichment (6-mer frequency, TF over GST control)","1.21 fold enrichment (6-mer frequency, TF over GST control)","1.18 fold enrichment (6-mer frequency, TF over GST control)"
TCTTAG,"1.21 fold enrichment (6-mer frequency, TF over GST control)","1.35 fold enrichment (6-mer frequency, TF over GST control)","1.13 fold enrichment (6-mer frequency, TF over GST control)","1.24 fold enrichment (6-mer frequency, TF over GST control)","1.18 fold enrichment (6-mer frequency, TF over GST control)","1.21 fold enrichment (6-mer frequency, TF over GST control)","1.2 fold enrichment (6-mer frequency, TF over GST control)","1.19 fold enrichment (6-mer frequency, TF over GST control)"
CCGCTT,"1.77 fold enrichment (6-mer frequency, TF over GST control)","1.89 fold enrichment (6-mer frequency, TF over GST control)","1.95 fold enrichment (6-mer frequency, TF over GST control)","1.99 fold enrichment (6-mer frequency, TF over GST control)","1.62 fold enrichment (6-mer frequency, TF over GST control)","2.05 fold enrichment (6-mer frequency, TF over GST control)","1.96 fold enrichment (6-mer frequency, TF over GST control)","2.17 fold enrichment (6-mer frequency, TF over GST control)"
ACCAAT,"1.32 fold enrichment (6-mer frequency, TF over GST control)","1.28 fold enrichment (6-mer frequency, TF over GST control)","1.39 fold enrichment (6-mer frequency, TF over GST control)","1.24 fold enrichment (6-mer frequency, TF over GST control)","1.29 fold enrichment (6-mer frequency, TF over GST control)","1.23 fold enrichment (6-mer frequency, TF over GST control)","1.29 fold enrichment (6-mer frequency, TF over GST control)","1.34 fold enrichment (6-mer frequency, TF over GST control)"
TGTTTT,"1.26 fold enrichment (6-mer frequency, TF over GST control)","1.37 fold enrichment (6-mer frequency, TF over GST control)","1.36 fold enrichment (6-mer frequency, TF over GST control)","1.41 fold enrichment (6-mer frequency, TF over GST control)","1.28 fold enrichment (6-mer frequency, TF over GST control)","1.48 fold enrichment (6-mer frequency, TF over GST control)","1.46 fold enrichment (6-mer frequency, TF over GST control)","1.39 fold enrichment (6-mer frequency, TF over GST control)"
